Screens from PubChem BioAssay.
In the library only some 21% were active in any assay of this set; here they are far more common.
Shiga toxin inh: inhibitors of Shiga toxin in Vero cells. Vero cells, Shiga toxin protein synthesis inhibition reporter. inhibition, % at 38.7 µM. actives 9.2% (n = 290,000). AID 2315; in the data active = inhibition mostly above about 28%, no sharp cut-off; inactive = mostly below about 43%
Pf growth 48h: P. falciparum growth inhibition at 48 hours (one generation); P. falciparum luciferase growth in erythrocytes, 48 h; Potency, µM (top dose mostly 28.7 µM), most hits filed as inhibitors; actives 5.9% (n = 310,000); active = well fitted inhibition curve with a large enough effect; inconclusive = small, poorly fitted or top-dose-only effect, or another doubt; inactive = no such curve, though single readings can be large or run the other way
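First compound was added to culture medium, then infected red cells at 0.1% parasitemia and 2% hematocrit (final). After incubation at 37 C under 5% CO2, luciferase detection reagent was dispensed and light output recorded.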
CHX counter: affects cycloheximide protein synthesis inhibition readout, counter-screen; cell reporter, cycloheximide protein synthesis inhibition counterscreen; max response, %; actives 12% (n = 300,000); in the data active = max response mostly above about 13%, no sharp cut-off; inactive = mostly below about 14%; also: read at 38.3 µM for the half of the compounds with a filed dose
Pf growth 96h: P. falciparum growth inhibition at 96 hours; P. falciparum luciferase reporter growth, 96 h; Potency, µM (doses to about 28.7 µM), actives largely listed as inhibitors; actives 6.9% (n = 320,000); active = well fitted inhibition curve with a large enough effect; inconclusive = small, poorly fitted or top-dose-only effect, or another doubt; inactive = no such curve, though single readings can be large or run the other way
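Infected RBCs, 2% Hct / 0.05% parasitemia final; luciferase-reporter P. falciparum; cpd 96 h, 37 C, 5% CO2; luciferase detection reagent; luminescence.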
NS1 function inh: inhibitors of influenza NS1 protein function. Potency, µM (doses to about 46.1 µM). actives 0.4% (n = 270,000); also: actives are rising curves; nearly all actives have a fitted effect of over 50% in size
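A cell-based growth assay was used: compounds that relieve NS1-induced slow growth of budding yeast raise OD600. Assay medium was yeast nitrogen base with ammonium sulphate and -URA supplement, pH 6.0, with 2% galactose.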
SARS PLP yeast: inhibitors of SARS-CoV papain-like protease in yeast; S. cerevisiae expressing SARS-CoV PLpro, growth rescue; actives 0.19% (n = 330,000); Potency, µM (top dose mostly 32.9 µM), most hits filed as activators; also: nearly all actives have a fitted effect of over 55% in size
A number is an active result; 0 = inactive; ? = inconclusive; - = no result given. Unless noted, calls follow the shape of the full dose curve.

SMILES | Shiga toxin inh | Pf growth 48h | CHX counter | Pf growth 96h | NS1 function inh | SARS PLP yeast
O=C(Nc1ccccc1)c1ccc2ccccc2n1 | 94 | 0 | 49 | 0 | 0 | 0
COc1ccc(/C=C2\C(=O)N(Cc3ccc(F)cc3)CC(=O)N2Cc2ccccc2)cc1 | 0 | 10µM | 0 | 15µM | 0 | 0
CN(C1=C(NC(=O)c2ccc(Cl)cc2)C(=O)c2ccccc2C1=O)c1ccccc1 | 50.3 | 1.85µM | 20.3 | ? | 0 | 0
Cc1ccc(-c2cccc(C(=O)NCCc3ccccc3)n2)c2ccccc12 | 0 | 0 | 0 | 0 | 0 | 0
COc1ccc2[nH]c3c(c2c1)CCNC3c1ccc([N+](=O)[O-])o1 (stereo not given) | 0 | 13µM | 0 | 0 | 0 | 0
O=c1c(-c2n[nH]c(=S)n2-c2ccccc2)cccn1Cc1cccc(Cl)c1 | 0 | 0 | 0 | 0 | - | 0
CC(C)OCCCNC(=S)Nc1ccc2nc3n(c(=O)c2c1)CCCCC3 | 0 | 0 | 0 | 0 | - | 0
COc1ccc(N(CC(=O)Nc2ccccc2OC)S(=O)(=O)c2ccccc2)cc1Cl | - | ? | 0 | 0 | 0 | 0
Cc1ccccc1NC(=O)CNC(=O)c1ccc(C(F)(F)F)cc1 | 0 | 0 | 0 | 0 | 0 | 0
CC(C)(C)C(=O)Nc1ccc(C(=O)CN2C(=O)NC3(CCOc4ccccc43)C2=O)cc1 (stereo not given) | - | ? | - | ? | - | 0
CCOc1ccc2oc(C(=O)Nc3cc(C)ccn3)c(C)c2c1 | - | 0 | - | 0 | - | 0
CCc1cc2c(=O)n(CC(=O)NC3CCCCC3)cnc2s1 | 0 | 0 | 0 | 0 | 0 | 0
Cc1cccc(-c2nc(CS(=O)CC(=O)NCCc3ccccc3)c(C)o2)c1 (stereo not given) | 0 | 0 | 0 | 5.22µM | 0 | 0
O=C(c1ccccc1)N1N=C(c2cccs2)CC1c1ccccc1O (stereo not given) | 0 | ? | 0 | ? | 0 | 0
COc1ccccc1N1CCN(C(=O)c2cc(-c3ccc(F)cc3)on2)CC1 | 0 | 0 | 0 | 0 | 0 | 0
COC(=O)C1=CN(c2ccc(F)cc2)C=C(C(=O)OC)C1c1cccc(Br)c1 | 0 | 11.7µM | 0 | 0 | 0 | 0
Cc1ccc(N(C)S(=O)(=O)c2cccc(C(=O)NNC(=O)c3ccncc3)c2)cc1 | - | 0 | - | ? | - | 0
CC(=O)N/N=C(\C)C1COc2ccccc2O1 (stereo not given) | 0 | 0 | 0 | 0 | 0 | 0
COc1ccc(OCC(O)Cn2c(=N)n(CCN3CCCCC3)c3ccccc32)cc1 (stereo not given) | 0 | 4.7µM | 0 | ? | 0 | 0
COc1ccc(-c2cccc(C(=O)Nc3cccc(C(=O)O)c3)c2)cc1 | 106.4 | 0 | 103.4 | 0 | 0 | 0
CC1CCCCN1C(=O)CSc1nnc2c(n1)[nH]c1ccc(F)cc12 (stereo not given) | 0 | ? | 0 | 0 | 0 | 0
CCOC(=O)CSc1nnc(SCCN2C(=O)c3ccccc3C2=O)s1 | 0 | - | 0 | 0 | 0 | 0
CCc1ccc(S(=O)(=O)/N=C2\C=C(Nc3ccc(C(=O)O)cc3)C(=O)c3ccccc32)cc1 | 0 | 2.33µM | 0 | 3.7µM | 0 | 0
Cc1[nH]n(-c2ccccc2)c(=O)c1/C=C1/C=c2ccccc2=N1 | 0 | 0 | 17 | 0 | - | 0
COC(=O)C1C/C(=N\NS(=O)(=O)c2ccc(C)cc2)c2ccsc2C1 (stereo not given) | 0 | 0 | 0 | 0 | 0 | 0
COc1cc(OC)cc(C(=O)NNC(=S)Nc2ccccc2OC)c1 | 0 | 0 | 0 | 0 | 0 | 0
CC(C)CCNC(=O)C1CCN(S(=O)(=O)c2ccc3c(c2)CC(C)N3C(=O)C2CCC2)CC1 (stereo not given) | 0 | 14.7µM | 0 | ? | 0 | 0
Cc1ccc(C(=O)Nc2ccc3ncccc3c2)cc1 | 0 | 0 | 13.8 | 0 | 0 | 0
CCc1ccc2oc(=O)cc(CN3CCN(c4ccc(F)cc4)CC3)c2c1 | 0 | ? | 0 | ? | 0 | 0
